Screening results as filed in PubChem.
CYP2C19 inhib: inhibitors of human CYP2C19; P33261; AID 778; inhibition, % at 5 µM; CYP2C19 Supersomes, luciferin-H EGE luminescence, 30 min; 96,000 tested, 21% active;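 active = CYP2C19 inhibition above a set limit at 5 µM in the primary screen, cut at about 50% in these data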;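 also: plate controls were negative control wells for no effect and 2.5 mM tranylcypromine positive control for full effect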
Target sequence (P33261 whole entry, looked up): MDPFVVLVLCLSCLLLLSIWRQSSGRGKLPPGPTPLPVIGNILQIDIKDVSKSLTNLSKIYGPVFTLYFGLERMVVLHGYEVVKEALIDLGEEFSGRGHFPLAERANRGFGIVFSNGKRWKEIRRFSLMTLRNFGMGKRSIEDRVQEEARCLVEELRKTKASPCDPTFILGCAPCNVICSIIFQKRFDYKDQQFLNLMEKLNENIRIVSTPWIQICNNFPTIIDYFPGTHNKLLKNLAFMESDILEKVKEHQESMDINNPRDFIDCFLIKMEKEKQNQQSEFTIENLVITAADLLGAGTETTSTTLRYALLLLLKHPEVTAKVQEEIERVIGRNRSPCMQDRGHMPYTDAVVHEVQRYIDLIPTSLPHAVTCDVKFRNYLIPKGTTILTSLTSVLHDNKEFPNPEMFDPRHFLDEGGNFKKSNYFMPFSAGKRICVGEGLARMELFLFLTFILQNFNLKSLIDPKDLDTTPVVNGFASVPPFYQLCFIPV
CYP2C9 inh: human CYP2C9 inhibition; 96,000 tested, 20% active; inhibition, % at 5 µM; CYP2C9 Supersomes, luciferin-H conversion, luminescence;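 active = blocking of liver enzyme CYP2C9 beyond about 50% at 5 µM, limit read from the data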
CYP2C9 act: increases human cytochrome P450 2C9 activity | P11712 | recombinant CYP2C9, luciferin-H conversion, luminescence; active compounds read high; factor 1 = untreated enzyme, 0 = blocked | activation factor at 5 µM | 96,000 tested, 1.4% active;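 active = activation factor of 2 or more for CYP2C9 at a 5 µM dose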;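 also: 0 = sulfaphenazole-blocked wells and 1 = vehicle-only wells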
PostGolgi yeast: growth inhibition of a yeast mutant, post-Golgi transport screen; AID 739; inhibition, % at 10 µM; 98,000 tested, 0.9% active; post-Golgi transport phenotypic cell assay;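 also: yeast cells grown in 1536-well plates; yeast grown about 18 h at 30C before absorbance read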
CYP2C19 act: increases human CYP2C19 enzyme activity | recombinant CYP2C19, luciferin-H EGE luminescence; active compounds read high; 0 = fully inhibited enzyme, 1 = untreated enzyme | activation factor at 5 µM | 96,000 tested, under 10 active | AID 1025 | P33261;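 active = activation factor of at least 2 at 5 µM in the primary screen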;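 also: 0 = wells with 2.5 mM tranylcypromine and 1 = vehicle-only wells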
PostGolgi ctrl: growth of the yeast control strain, post-Golgi counter-screen. inhibition, % at 10 µM. efflux-deficient yeast background strain, growth absorbance A615, 16 h. 98,000 tested, 5% active. AID 738
* = called active by the depositor. Compounds with a hit are over-represented: about 32% of the library has one in this group of screens. Rule as the data show it, unless noted: active = inhibition above about 30%; inactive = the rest.

Screening N#Cc1cccc(C(c2nnnn2Cc2ccccc2)N2CCCC2)c1 (configuration not stated) returned CYP2C19 inhib 56*, CYP2C9 inh 23, CYP2C9 act 0.8, PostGolgi yeast 14, CYP2C19 act 0.4 and PostGolgi ctrl 18.
Screening CCCC[n+]1ccn(-c2nc3ccccc3nc2[N-]S(=O)(=O)c2ccc(C)cc2)c1 returned CYP2C19 inhib 25, CYP2C9 inh 72*, CYP2C9 act 0.3, PostGolgi yeast 9, CYP2C19 act 0.7 and PostGolgi ctrl -1.
For O=C(NC1CCCC1)C(c1cccs1)N(Cc1ccco1)C(=O)c1csnn1 (configuration not stated) the results were CYP2C19 inhib 25, CYP2C9 inh 11, CYP2C9 act 0.9, PostGolgi yeast 4, CYP2C19 act 0.7 and PostGolgi ctrl 3.
Screening CCC(C)(C(=O)NC1CCCC1)N(Cc1ccco1)C(=O)c1ccc2c(c1)OCO2 (configuration not stated) returned CYP2C19 inhib 38, CYP2C9 inh 21, CYP2C9 act 0.8, PostGolgi yeast -3, CYP2C19 act 0.6 and PostGolgi ctrl 9.
`O=C(CN(Cc1cccs1)C(=O)CNC(=O)c1ccco1)NC1CCCCC1` gave CYP2C19 inhib 9, CYP2C9 inh 50*, CYP2C9 act 0.5, PostGolgi yeast -5, CYP2C19 act 0.9 and PostGolgi ctrl -6.
`COC(=O)c1nc(-c2ccc(C)cc2)oc1N(C)C` gave CYP2C19 inhib 15, CYP2C9 inh -144, CYP2C9 act 2.4*, PostGolgi yeast 11, CYP2C19 act 0.9 and PostGolgi ctrl 4.
Cc1ccc(C(=O)COC(=O)CCC(=O)NC2CCCCC2)cc1C was read as CYP2C19 inhib 13, CYP2C9 inh 19, CYP2C9 act 0.8, PostGolgi yeast -8, CYP2C19 act 0.9 and PostGolgi ctrl 10.
Screening COc1cccc(NC(=O)CNC(=O)c2cccs2)c1 returned CYP2C19 inhib 47, CYP2C9 inh 28, CYP2C9 act 0.7, PostGolgi yeast -7, CYP2C19 act 0.5 and PostGolgi ctrl -12.
`Cc1cc(NC(=O)CN2C(=O)NC(C)(c3ccccc3)C2=O)no1` (configuration not stated) gave CYP2C19 inhib 7, CYP2C9 inh 48, CYP2C9 act 0.5, PostGolgi yeast 20, CYP2C19 act 0.9 and PostGolgi ctrl -1.
Cn1c2ccc(F)cc2c2ncn(Cc3ccco3)c(=O)c21 was read as CYP2C19 inhib 51*, CYP2C9 inh 61*, CYP2C9 act 0.4, PostGolgi yeast 2, CYP2C19 act 0.5 and PostGolgi ctrl 8.
CCCCNC(=O)CN(C1CCCCC1)S(C)(=O)=O was read as CYP2C19 inhib 31, CYP2C9 inh 74*, CYP2C9 act 0.3, PostGolgi yeast -10, CYP2C19 act 0.7 and PostGolgi ctrl 12.
For Cc1ccccc1CSc1nncn1N the results were CYP2C19 inhib 3, CYP2C9 inh 12, CYP2C9 act 0.9, PostGolgi yeast -15, CYP2C19 act 1 and PostGolgi ctrl 19.
COC(=O)c1cc(-c2c[nH]c3ccccc23)n[nH]1 was read as CYP2C19 inhib 85*, CYP2C9 inh 84*, CYP2C9 act 0.2, PostGolgi yeast 2, CYP2C19 act 0.1 and PostGolgi ctrl 27.
For COCC(=O)NCCc1ccc(S(N)(=O)=O)cc1 the results were CYP2C19 inhib -4, CYP2C9 inh -1, CYP2C9 act 1, PostGolgi yeast -8, CYP2C19 act 1 and PostGolgi ctrl 17.
Cc1nnc(SCC(=O)Nc2ccc(N3CCOCC3)cc2)n1-c1ccccc1 was read as CYP2C19 inhib 9, CYP2C9 inh 30, CYP2C9 act 0.7, PostGolgi yeast -6, CYP2C19 act 0.9 and PostGolgi ctrl -2.
Screening Cc1c(CN(C)C)c2c(n1Cc1ccccc1)C(=O)c1ccc(Br)cc1-2 returned CYP2C19 inhib 79*, CYP2C9 inh 63*, CYP2C9 act 0.4, PostGolgi yeast 5, CYP2C19 act 0.2 and PostGolgi ctrl 14.
`CC1Cc2ccccc2N1C(=O)CSc1ccccc1` (configuration not stated) gave CYP2C19 inhib 96*, CYP2C9 inh -4, CYP2C9 act 1, PostGolgi yeast -2, CYP2C19 act 0 and PostGolgi ctrl 10.
`CCOC(=O)N1CCN(C(=O)CNS(=O)(=O)c2cccs2)CC1` gave CYP2C19 inhib 4, CYP2C9 inh 8, CYP2C9 act 0.9, PostGolgi yeast -1, CYP2C19 act 1 and PostGolgi ctrl -3.
`CC(C)CN(CC(C)C)S(=O)(=O)N1CCC(C(=O)NCCN2CCOCC2)CC1` gave CYP2C19 inhib 1, CYP2C9 inh 10, CYP2C9 act 0.9, PostGolgi yeast 6, CYP2C19 act 1 and PostGolgi ctrl 10.
COc1ccc(N2C(=O)CCC(C(=O)NCc3ccccn3)C2c2ccc(OC)c(OC)c2)cc1 (configuration not stated) was read as CYP2C19 inhib -14, CYP2C9 inh -14, CYP2C9 act 1.1, PostGolgi yeast -6, CYP2C19 act 1.1 and PostGolgi ctrl -5.
Screening CN(C)c1ccc(CNC(=O)C2CCN(S(=O)(=O)c3ccc4c(c3)CCC(=O)N4)CC2)cc1 returned CYP2C19 inhib -2, CYP2C9 inh 14, CYP2C9 act 0.9, PostGolgi yeast -4, CYP2C19 act 1 and PostGolgi ctrl 7.
Cc1ccc(N/C=C(/C#N)c2ccsc2)cc1C was read as CYP2C19 inhib 27, CYP2C9 inh 5, CYP2C9 act 1, PostGolgi yeast -2, CYP2C19 act 0.7 and PostGolgi ctrl 39*.
For C=CCNC(=S)NNC(=O)C(CCC(C)C)CC(C)(C)O (configuration not stated) the results were CYP2C19 inhib -7, CYP2C9 inh -6, CYP2C9 act 1.1, PostGolgi yeast -3, CYP2C19 act 1.1 and PostGolgi ctrl 6.
`COc1cc(OC)c(NC(=O)CCc2nc(-c3cccs3)no2)cc1Cl` gave CYP2C19 inhib 92*, CYP2C9 inh 62*, CYP2C9 act 0.4, PostGolgi yeast 2, CYP2C19 act 0.1 and PostGolgi ctrl 8.
Screening CCN(CC)c1nc(Nc2ccccc2)nc(Oc2ccc(=O)[nH]n2)n1 returned CYP2C19 inhib 11, CYP2C9 inh 24, CYP2C9 act 0.8, PostGolgi yeast -3, CYP2C19 act 0.9 and PostGolgi ctrl 0.
C/C(=N\S(=O)(=O)c1ccc(C)cc1)N1CCN(S(=O)(=O)c2ccccc2)C1C(C)C (configuration not stated) was read as CYP2C19 inhib 78*, CYP2C9 inh -136, CYP2C9 act 2.4*, PostGolgi yeast -12, CYP2C19 act 0.2 and PostGolgi ctrl 15.
CC1Cc2ccccc2N1C(=O)CSc1nnc(CNc2ccccc2)o1 (configuration not stated) was read as CYP2C19 inhib 0, CYP2C9 inh -3, CYP2C9 act 1, PostGolgi yeast 0, CYP2C19 act 1 and PostGolgi ctrl 37*.
Screening CCOC(=O)Cc1csc(NC(=O)CCS(=O)(=O)Cc2ccccc2)n1 returned CYP2C19 inhib 31, CYP2C9 inh 53*, CYP2C9 act 0.5, PostGolgi yeast 1, CYP2C19 act 0.7 and PostGolgi ctrl -11.
CCn1c(COc2ccc(C)cc2)nnc1SCc1nc2ccccc2[nH]1 was read as CYP2C19 inhib 29, CYP2C9 inh 45, CYP2C9 act 0.6, PostGolgi yeast -1, CYP2C19 act 0.7 and PostGolgi ctrl 8.
